{"source": "the supplement of paper PMC5940239", "data": [{"tested_on": "Madurella mycetomatis MM55", "assay": "percent growth relative to solvent control; higher = less inhibition, active = 20 or less", "conditions": "100 µM; 7 days", "values": [{"smiles": "COc1cc(Br)cc2cc(C(=O)Nc3cccc(C(F)(F)F)c3)c(=O)oc12", "percent growth": "125% (inactive)"}, {"smiles": "Clc1ccc(-n2cc(COc3ccnc4ccccc34)nn2)cc1", "percent growth": "63% (inactive)"}, {"smiles": "FC(F)(F)c1ccc(N(c2cccnc2)C2CCN(c3ccc(C(F)(F)F)cn3)CC2)cc1", "percent growth": "59.5% (inactive)"}, {"smiles": "COC(=O)c1c(NC(=O)c2cc3ccccc3oc2=O)sc2c1CCN(Cc1ccccc1)C2", "percent growth": "111% (inactive)"}, {"smiles": "COC(=O)c1ccc(F)cc1NS(=O)(=O)c1cccc(-c2cnn(Cc3ccccc3)c2)c1", "percent growth": "118% (inactive)"}, {"smiles": "Cc1[nH]c2cc(F)cc(F)c2c(=O)c1-c1ccc(Oc2ccc(OC(F)(F)F)cc2)cc1", "percent growth": "95.7% (inactive)"}, {"smiles": "CCCCN(CCCC)c1c(C#N)cc(S(=O)(=O)Nc2ccccc2)cc1C#N", "percent growth": "85.7% (inactive)"}, {"smiles": "Cc1noc(C)c1C(=O)N1CCCC(c2[nH]c3c(C)cccc3c2-c2ccncc2)C1", "note": "(centres undefined)", "percent growth": "51.6% (inactive)"}, {"smiles": "COC(=O)Nc1nc2cc(C(=O)c3ccccc3)ccc2[nH]1", "percent growth": "111% (inactive)"}, {"smiles": "COc1ccc(C2CC(c3cccs3)=NN2C(=O)c2ccco2)cc1OC", "note": "(centres undefined)", "percent growth": "100% (inactive)"}, {"smiles": "CC1CCCCN1C(=O)NCCc1coc(-c2ccc(F)cc2)n1", "note": "(centres undefined)", "percent growth": "70% (inactive)"}, {"smiles": "CN1CCN(c2nccc3nc(-c4ccc(F)c(F)c4)[nH]c23)CC1", "percent growth": "52.1% (inactive)"}, {"smiles": "CC(=O)NC[C@@H]1CN(c2ccc(N3CCOCC3)c(F)c2)C(=O)O1", "percent growth": "107% (inactive)"}, {"smiles": "CCOc1ccc2cc(-c3nn(C(C)(C)C)c(N)c3C(N)=O)cnc2c1", "percent growth": "98.2% (inactive)"}, {"smiles": "O=C(Nc1cccnc1)c1c(O)c2cccc3c2n(c1=O)CC3", "percent growth": "85.3% (inactive)"}, {"smiles": "CC(=O)NC[C@H]1CN(c2ccc(N3CCSCC3)c(F)c2)C(=O)O1", "percent growth": "94.5% (inactive)"}, {"smiles": "CC1=Nc2ccc(Cl)cc2C(c2ccccc2)N1CCNC(=O)CN(C)C", "note": "(centres undefined)", "percent growth": "106% (inactive)"}, {"smiles": "Cc1cc(NC(=O)c2ccc(Oc3ccc(Cl)cc3O)o2)no1", "percent growth": "135% (inactive)"}, {"smiles": "CC[C@H](CO)NCCN[C@H](CC)CO", "percent growth": "139% (inactive)"}, {"smiles": "O=C(NC1CC1)c1ccc(N2CCC(Cc3ccccc3)CC2)nc1", "percent growth": "104% (inactive)"}, {"smiles": "Cc1cccc(NC(=O)c2cc(S(=O)(=O)N(C)c3ccc(F)cc3)ccc2Cl)n1", "percent growth": "70% (inactive)"}, {"smiles": "CCOc1ccccc1NC(C)C(=O)Nc1cc(C(F)(F)F)ccc1N1CCOCC1", "note": "(centres undefined)", "percent growth": "76.7% (inactive)"}, {"smiles": "CC(C)(C)C(=O)N(CCCCCCN1C[C@H](O)[C@@H](O)[C@H](O)[C@H]1CO)C1CCCCCC1", "percent growth": "86.6% (inactive)"}, {"smiles": "O=C(NCc1cc(Cl)cc(Cl)c1)c1c(C(F)(F)F)nc2ccccn12", "percent growth": "107% (inactive)"}]}]}
